This is an account of results in PubChem BioAssay (NCI).

The structures appear in SMILES notation. Compounds without any hit were thinned out: in the full panel of roughly 79,000, 15% have a hit. Unmarked numbers belong to inactive results. Activity calls are given as the source filed them. Rule as the data show it: active = growth inhibition above about 70%; inactive = the rest.

The nature of assay [1]: NCI Yeast Anticancer Drug Screen. Data for the rad50 strain (AID 155).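 Also: 0% = growth of vehicle-only cultures of the same strain.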 As to conditions: S. cerevisiae rad50 strain growth inhibition, active compounds read high. In outline:
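Compounds were tested on a yeast strain with an engineered DNA damage repair alteration; the reported value is growth inhibition normalised to vehicle treatment.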

The nature of assay [2]: NCI Yeast Anticancer Drug Screen. Data for the mec2-1 strain (AID 157). As to conditions: S. cerevisiae mec2-1 strain, active compounds read high. The essentials:
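Test agents were screened against the mec2-1 yeast strain, with defined DNA repair or cell cycle alteration. Growth was scored as inhibition against vehicle-only controls.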

The nature of assay [3]: NCI Yeast Anticancer Drug Screen. Data for the sgs1 mgt1 strain (AID 161).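 Also: 0% = growth of cultures given vehicle only.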 As to conditions: S. cerevisiae sgs1 mgt1 strain, active compounds read high. In outline: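 Inhibition of yeast growth, normalised to vehicle-treated controls, is reported for a strain bearing genetic alterations in DNA damage repair.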
A short description of assay [4]: NCI Yeast Anticancer Drug Screen. Data for the cln2 rad14 strain (AID 165).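 Also: 0% = growth equal to vehicle treated cultures.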 As to conditions: S. cerevisiae cln2 rad14 strain, active compounds read high. In outline: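 Growth of compound-exposed yeast (cln2 rad14 genotype) measured and expressed as inhibition relative to vehicle.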
A short description of assay [5]: NCI Yeast Anticancer Drug Screen. Data for the bub3 strain (AID 167). Conditions: S. cerevisiae bub3 mutant strain, active compounds read high. In outline: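 Growth of a checkpoint-deficient yeast mutant is measured after compound exposure. Values represent inhibition relative to vehicle.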
The nature of assay [6]: NCI Yeast Anticancer Drug Screen. Data for the mlh1 rad18 strain (AID 175). As to conditions: S. cerevisiae mlh1 rad18 strain growth inhibition, active compounds read high. In outline:
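In this whole-cell yeast screen, a strain with altered DNA damage repair is challenged with compound, and its growth is measured against matched vehicle-treated controls.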

Setting [7] is: at 5.0 µM (retest, dose inferred, filed as 0.5).
The mark [8] stands for this setting: at 50.0 µM (retest, dose inferred, filed as 5.0).

`C=C1CC(Cn2cc(Br)c(=O)[nH]c2=O)(c2ccc(Br)cc2)OC1=O` (configuration not stated): the growth inhibition in assay [1] (setting [7]) is 14%; in assay [1] (setting [8]), 98% (active); in assay [1] (at 50.0 µM), 97.8% (active); in assay [2] (setting [7]), 30%; in assay [2] (setting [8]), 98% (active); in assay [2] (at 50.0 µM), 98.7% (active). Further, the growth inhibition was 29% in assay [3] (setting [7]); 98% (active) in assay [3] (setting [8]); 97.8% (active) in assay [3] (at 50.0 µM); 19% in assay [4] (setting [7]); 90% (active) in assay [4] (setting [8]); 97.2% (active) in assay [4] (at 50.0 µM). In addition, the growth inhibition in assay [5] (setting [7]) was 4%; in assay [5] (setting [8]), 97% (active); in assay [5] (at 50.0 µM), 97.2% (active); in assay [6] (setting [7]), 40%; in assay [6] (setting [8]), 99% (active); in assay [6] (at 50.0 µM), 98.7% (active).
Turning to `Cn1c(=S)sc2nc3ccccc3n2c1=S`, the growth inhibition in assay [1] (setting [7]) is 49%; in assay [1] (setting [8]), 96% (active); in assay [1] (at 50.0 µM) it was 82.3% (active); in assay [2] (setting [7]), 12%; in assay [2] (setting [8]), 97% (active); in assay [2] (at 50.0 µM), 97% (active). The growth inhibition is 37% in assay [3] (setting [7]); 98% (active) in assay [3] (setting [8]); 92.2% (active) in assay [3] (at 50.0 µM); 18% in assay [4] (setting [7]); 98% (active) in assay [4] (setting [8]); 90% (active) in assay [4] (at 50.0 µM). The growth inhibition is 14% in assay [5] (setting [7]); 98% (active) in assay [5] (setting [8]); 87.4% (active) in assay [5] (at 50.0 µM); 54% in assay [6] (setting [7]); 97% (active) in assay [6] (setting [8]); 97.9% (active) in assay [6] (at 50.0 µM).
Consider `O=C1CSC(=S)N1/N=C/c1ccc(Cl)c([N+](=O)[O-])c1`, for which the growth inhibition in assay [1] (setting [7]) was 28%; in assay [1] (setting [8]), 86% (active); in assay [1] (at 50.0 µM), 63.8%; in assay [2] (setting [7]), 0%; in assay [2] (setting [8]) it was 40%; in assay [2] (at 50.0 µM) it was 52.1%. The growth inhibition is 2% in assay [3] (setting [7]); 77% (active) in assay [3] (setting [8]); 27.4% in assay [3] (at 50.0 µM); -16% in assay [4] (setting [7]); 40% in assay [4] (setting [8]); -37.7% in assay [4] (at 50.0 µM). In addition, the growth inhibition in assay [5] (setting [7]) is -8%; in assay [5] (setting [8]) it was 46%; in assay [5] (at 50.0 µM), 57.9%; in assay [6] (setting [7]), 2%; in assay [6] (setting [8]), 91% (active); in assay [6] (at 50.0 µM), 61.2%.
For the compound `CCCCCCCCNS(=O)(=O)c1ccc(N)cc1`, the growth inhibition in assay [1] (setting [7]) was 4%; in assay [1] (setting [8]), 9%; in assay [1] (at 50.0 µM), 80.8% (active); in assay [2] (setting [7]), 0%; in assay [2] (setting [8]) it was 2%; in assay [2] (at 50.0 µM) it was 25.2%. In addition, the growth inhibition in assay [3] (setting [7]) is 7%; in assay [3] (setting [8]), 2%; in assay [3] (at 50.0 µM) it was 70.5% (active); in assay [4] (setting [7]), 2%; in assay [4] (setting [8]), 0%; in assay [4] (at 50.0 µM), 16.8%. The growth inhibition was 1% in assay [5] (setting [7]); 0% in assay [5] (setting [8]); 61.2% in assay [5] (at 50.0 µM); 6% in assay [6] (setting [7]); 2% in assay [6] (setting [8]); 79.2% (active) in assay [6] (at 50.0 µM).
For `Cc1cccc2c(=O)c3ccccc3oc12`, the growth inhibition in assay [1] (setting [7]) is 5%; in assay [1] (setting [8]), 42%; in assay [1] (at 50.0 µM) it was 47.5%; in assay [2] (setting [7]) it was 2%; in assay [2] (setting [8]), 11%; in assay [2] (at 50.0 µM), 17.2%. Moreover, the growth inhibition in assay [3] (setting [7]) is -1%; in assay [3] (setting [8]), 18%; in assay [3] (at 50.0 µM), 15.4%; in assay [4] (setting [7]), 12%; in assay [4] (setting [8]) it was -1%; in assay [4] (at 50.0 µM) it was -63.5%. Also, the growth inhibition in assay [5] (setting [7]) was 9%; in assay [5] (setting [8]), 19%; in assay [5] (at 50.0 µM), 14.5%; in assay [6] (setting [7]), 9%; in assay [6] (setting [8]) it was 11%; in assay [6] (at 50.0 µM) it was 3.5%.
For the compound `[Pt].c1ccc([PH+](CC[PH+](CC[PH+](c2ccccc2)c2ccccc2)CC[PH+](c2ccccc2)c2ccccc2)c2ccccc2)cc1`, the growth inhibition is 54% in assay [1] (setting [7]); 96% (active) in assay [1] (setting [8]); 89.8% (active) in assay [1] (at 50.0 µM); 97% (active) in assay [2] (setting [7]); 98% (active) in assay [2] (setting [8]); 90.7% (active) in assay [2] (at 50.0 µM). Moreover, the growth inhibition in assay [3] (setting [7]) was 28%; in assay [3] (setting [8]), 97% (active); in assay [3] (at 50.0 µM) it was 91.7% (active); in assay [4] (setting [7]), 27%; in assay [4] (setting [8]), 97% (active); in assay [4] (at 50.0 µM), 89.3% (active). The growth inhibition is 93% (active) in assay [5] (setting [7]); 97% (active) in assay [5] (setting [8]); 89.8% (active) in assay [5] (at 50.0 µM); 68% in assay [6] (setting [7]); 97% (active) in assay [6] (setting [8]); 88.7% (active) in assay [6] (at 50.0 µM).
On to `CCc1n[nH]c(CC)c1CCCCCCOc1ccc(OC)cc1Cl`, for which the growth inhibition is -8% in assay [1] (setting [7]); 60% in assay [1] (setting [8]); 83.8% (active) in assay [1] (at 50.0 µM); -15% in assay [2] (setting [7]); 77% (active) in assay [2] (setting [8]); 92.4% (active) in assay [2] (at 50.0 µM). In addition, the growth inhibition in assay [3] (setting [7]) is -3%; in assay [3] (setting [8]), 73% (active); in assay [3] (at 50.0 µM) it was 92.2% (active); in assay [4] (setting [7]), -28%; in assay [4] (setting [8]), 76% (active); in assay [4] (at 50.0 µM) it was 89.7% (active). In addition, the growth inhibition in assay [5] (setting [7]) was -8%; in assay [5] (setting [8]), 83% (active); in assay [5] (at 50.0 µM), 89.2% (active); in assay [6] (setting [7]) it was -11%; in assay [6] (setting [8]) it was 73% (active); in assay [6] (at 50.0 µM), 93.7% (active).
Take `Cc1ccc(-c2c(C#N)c(S)n(NS(=O)(=O)c3ccccc3)c(=O)c2C#N)cc1`: the growth inhibition was 28% in assay [1] (setting [7]); 89% (active) in assay [1] (setting [8]); 60.1% in assay [1] (at 50.0 µM); 12% in assay [2] (setting [7]); 91% (active) in assay [2] (setting [8]); 80% (active) in assay [2] (at 50.0 µM). For the same compound, the growth inhibition in assay [3] (setting [7]) was 32%; in assay [3] (setting [8]) it was 94% (active); in assay [3] (at 50.0 µM), 83.8% (active); in assay [4] (setting [7]), 47%; in assay [4] (setting [8]), 64%; in assay [4] (at 50.0 µM), 29.4%. Moreover, the growth inhibition is 53% in assay [5] (setting [7]); 94% (active) in assay [5] (setting [8]); 71.2% (active) in assay [5] (at 50.0 µM); 16% in assay [6] (setting [7]); 66% in assay [6] (setting [8]); 75.6% (active) in assay [6] (at 50.0 µM).
`O=C1c2ccccc2-c2cc3ccccc3nc21`: the growth inhibition in assay [1] (setting [7]) was 28%; in assay [1] (setting [8]), 89% (active); in assay [1] (at 50.0 µM) it was 72.7% (active); in assay [2] (setting [7]), 21%; in assay [2] (setting [8]), 70% (active); in assay [2] (at 50.0 µM), 60.8%. Besides, the growth inhibition in assay [3] (setting [7]) was 15%; in assay [3] (setting [8]) it was 67%; in assay [3] (at 50.0 µM), 48.2%; in assay [4] (setting [7]) it was 23%; in assay [4] (setting [8]) it was 73% (active); in assay [4] (at 50.0 µM), 62.4%. Also, the growth inhibition in assay [5] (setting [7]) was 15%; in assay [5] (setting [8]), 73% (active); in assay [5] (at 50.0 µM), 61.3%; in assay [6] (setting [7]), 16%; in assay [6] (setting [8]) it was 82% (active); in assay [6] (at 50.0 µM), 84.5% (active).
